# Laboratory results from PubChem BioAssay (EPA / NIEHS).
# Records with an inconclusive call do not appear. Activity calls are given as the source filed them. The calls were made as follows, unless noted: active = hit-call score of the fitted dose curve at least 0.9, where 1 is the maximum; inactive = score below 0.9.
# Assays:
# [1] = target: human RAR-related Orphan Receptor gamma (RORg), RORC (gene 6097) (UniProt P51449); experiment: ATG_RORg_TRANS: Attagene TRANS-FACTORIAL HepG2 Assay for human RAR-related Orphan Receptor gamma (RORg) (AID 2283011; active = hit-call score of the fitted dose curve at least 0.9, where 1 is the maximum)
# Sequence of human RAR-related Orphan Receptor gamma (RORg), RORC (gene 6097) (P51449 whole entry, looked up, the tested form may be a part): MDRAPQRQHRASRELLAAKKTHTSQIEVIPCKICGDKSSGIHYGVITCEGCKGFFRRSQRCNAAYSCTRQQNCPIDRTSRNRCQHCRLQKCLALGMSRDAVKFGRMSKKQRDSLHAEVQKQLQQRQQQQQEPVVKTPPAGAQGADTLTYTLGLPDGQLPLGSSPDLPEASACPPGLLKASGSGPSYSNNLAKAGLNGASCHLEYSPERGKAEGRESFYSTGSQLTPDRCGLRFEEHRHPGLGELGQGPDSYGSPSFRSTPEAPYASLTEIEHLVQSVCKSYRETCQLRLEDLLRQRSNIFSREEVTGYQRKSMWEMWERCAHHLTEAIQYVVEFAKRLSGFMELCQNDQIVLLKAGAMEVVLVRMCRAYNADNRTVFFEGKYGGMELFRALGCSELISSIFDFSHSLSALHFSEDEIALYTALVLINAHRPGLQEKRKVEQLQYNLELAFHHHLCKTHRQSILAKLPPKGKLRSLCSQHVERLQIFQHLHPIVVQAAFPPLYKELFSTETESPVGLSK
# How it was run: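 First, HepG2 liver cells were transfected with GAL4-UAS-driven reporter constructs and the RORg-Gal4 fusion. Next, they were treated with chemical for 24 h. Finally, reporter mRNA was quantified by RT-PCR and capillary electrophoresis, with upward activity fitted against DMSO.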
# [2] = target: Retinoic acid receptor RXR-alpha (Homo sapiens) (UniProt P19793); experiment: ATG_RXRa_TRANS: Attagene TRANS-FACTORIAL HepG2 Assay for human Retinoid X Receptor alpha (RXRa) (AID 2283012; active = hit-call score of the fitted dose curve at least 0.9, where 1 is the maximum)
# Sequence of Retinoic acid receptor RXR-alpha (Homo sapiens) (P19793 whole entry, looked up, the tested form may be a part): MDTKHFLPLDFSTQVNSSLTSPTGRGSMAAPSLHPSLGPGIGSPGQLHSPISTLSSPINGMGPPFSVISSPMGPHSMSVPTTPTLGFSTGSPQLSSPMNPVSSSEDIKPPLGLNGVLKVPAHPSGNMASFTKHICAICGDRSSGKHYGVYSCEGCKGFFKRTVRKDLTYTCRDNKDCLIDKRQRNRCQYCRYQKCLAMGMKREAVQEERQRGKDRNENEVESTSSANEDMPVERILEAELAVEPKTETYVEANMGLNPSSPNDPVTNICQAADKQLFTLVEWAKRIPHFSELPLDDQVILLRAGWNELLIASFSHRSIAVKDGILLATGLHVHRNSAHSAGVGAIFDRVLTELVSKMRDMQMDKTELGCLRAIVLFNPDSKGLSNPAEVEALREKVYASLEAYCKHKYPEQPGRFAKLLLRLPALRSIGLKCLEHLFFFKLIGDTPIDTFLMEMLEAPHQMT
# How it was run: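 HepG2 cells transiently transfected with GAL4-UAS reporter units and chimeric RXRa-Gal4 protein, treated 24 h. Reporter mRNA measured by RT-PCR, fluorescent labelling, HpaI digestion and capillary electrophoresis. Induction fitted against DMSO.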
# [3] = target: human Retinoid X Receptor beta (RXRb), RXRB (gene 6257) (UniProt P28702); experiment: ATG_RXRb_TRANS: Attagene TRANS-FACTORIAL HepG2 Assay for human Retinoid X Receptor beta (RXRb) (AID 2283013; active = hit-call score of the fitted dose curve at least 0.9, where 1 is the maximum)
# Sequence of human Retinoid X Receptor beta (RXRb), RXRB (gene 6257) (P28702 whole entry, looked up, the tested form may be a part): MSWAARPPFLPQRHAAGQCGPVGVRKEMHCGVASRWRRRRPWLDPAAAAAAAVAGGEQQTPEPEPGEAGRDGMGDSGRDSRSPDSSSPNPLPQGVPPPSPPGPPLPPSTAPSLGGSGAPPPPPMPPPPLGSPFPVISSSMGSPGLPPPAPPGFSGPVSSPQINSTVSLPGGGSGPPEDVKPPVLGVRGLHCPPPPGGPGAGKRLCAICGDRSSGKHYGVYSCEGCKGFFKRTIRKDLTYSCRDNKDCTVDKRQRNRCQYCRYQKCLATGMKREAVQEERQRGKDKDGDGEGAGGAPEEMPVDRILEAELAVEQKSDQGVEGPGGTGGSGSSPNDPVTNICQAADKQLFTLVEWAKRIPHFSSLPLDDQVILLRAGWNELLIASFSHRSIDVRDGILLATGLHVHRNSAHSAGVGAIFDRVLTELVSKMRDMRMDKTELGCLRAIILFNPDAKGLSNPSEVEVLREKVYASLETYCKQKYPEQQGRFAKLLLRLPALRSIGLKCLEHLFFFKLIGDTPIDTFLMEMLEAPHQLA
# How it was run: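 HepG2 cells were transiently transfected with multiplexed GAL4-UAS reporters and a chimeric RXRb-Gal4 construct, then exposed for 24 h. Reporter mRNA was quantified by RT-PCR, FAM labeling, HpaI digestion and capillary electrophoresis; gain of signal was scored against DMSO.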
# [4] = target: human Thyroid Receptor alpha (THRa1), THRA (gene 7067) (UniProt P10827); experiment: ATG_THRa1_TRANS: Attagene TRANS-FACTORIAL HepG2 Assay for human Thyroid Receptor alpha (THRa1) (AID 2283014; active = hit-call score of the fitted dose curve at least 0.9, where 1 is the maximum)
# Sequence of human Thyroid Receptor alpha (THRa1), THRA (gene 7067) (P10827 whole entry, looked up, the tested form may be a part): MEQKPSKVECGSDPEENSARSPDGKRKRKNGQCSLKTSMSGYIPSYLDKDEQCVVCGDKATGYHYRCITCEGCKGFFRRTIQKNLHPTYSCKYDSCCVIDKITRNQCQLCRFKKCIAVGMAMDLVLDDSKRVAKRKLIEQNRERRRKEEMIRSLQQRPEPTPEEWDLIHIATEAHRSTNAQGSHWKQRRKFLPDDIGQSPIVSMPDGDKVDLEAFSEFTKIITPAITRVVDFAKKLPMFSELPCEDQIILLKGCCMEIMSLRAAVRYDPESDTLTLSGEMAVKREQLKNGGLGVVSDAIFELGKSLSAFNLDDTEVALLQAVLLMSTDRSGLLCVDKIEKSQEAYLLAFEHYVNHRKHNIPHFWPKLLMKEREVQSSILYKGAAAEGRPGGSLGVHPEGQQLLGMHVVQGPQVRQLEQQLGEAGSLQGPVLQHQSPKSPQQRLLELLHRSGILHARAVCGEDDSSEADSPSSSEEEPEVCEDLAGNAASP
# How it was run: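 Reporter transcript induction, read by capillary electrophoresis of 6-FAM-labelled RT-PCR products, reflects activity of a transfected THRa1-Gal4 fusion in HepG2 liver cells. Cells were dosed for 24 h; activity was fitted in the positive direction against DMSO.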
# [5] = read-out: E-selectin (Homo sapiens) (UniProt P16581); experiment: BSK_3C_Eselectin: BioMAP Diversity Plus: 3C Assay for Eselectin Biomarker Activity (AID 2283015); conditions: primary human endothelial cells (HUVEC); actives raise or lower the signal
# How it was run: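 ELISA read-out of E-selectin on endothelial monolayers after 24 h chemical treatment. Human umbilical vein primary cells served as the system, with DMSO defining baseline activity for bidirectional fitting.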
# [6] = read-out: Interleukin-1 alpha (IL1a), IL1A (gene 3552); experiment: BSK_BE3C_IL1a: BioMAP Diversity Plus: BE3C Assay for Interleukin-1 alpha (IL1a) Biomarker Activity (AID 2283016); conditions: primary human bronchial epithelial cells; actives raise or lower the signal
# How it was run: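 Human primary bronchial epithelial cells, 24 h chemical exposure; IL-1a quantified by ELISA, fitted bidirectionally against DMSO. Cytotoxicity assessed in parallel by SRB total-protein staining at the time of measurement.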
# [7] = read-out: Monocyte Chemoattractant Protein-1 (MCP1), CCL2 (gene 6347); experiment: BSK_4H_MCP1: BioMAP Diversity Plus: 4H Assay for Monocyte Chemoattractant Protein-1 (MCP1) Biomarker Activity (AID 2283018); conditions: primary human endothelial cells (HUVEC); actives raise or lower the signal
# How it was run: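 Human umbilical vein endothelial cells (4H system) exposed to chemicals for 24 h in 96-well format. MCP-1 measured by ELISA; bidirectional fitting against DMSO, with SRB total-protein staining in parallel cultures for cytotoxicity.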
# [8] = read-out: Human Leukocyte Antigen - DR isotype (HLADR), HLA-DRA (gene 3122); experiment: BSK_3C_HLADR: BioMAP Diversity Plus: 3C Assay for Human Leukocyte Antigen - DR isotype (HLADR) Biomarker Activity (AID 2283019); conditions: primary human endothelial cells (HUVEC); actives raise or lower the signal;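 as to outcome: ELISA of cell-surface HLA-DR on HUVEC 24 h after dosing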
# How it was run: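 ELISA readout of surface HLA-DR on human umbilical vein endothelium, taken 24 h after chemical treatment. Gain- and loss-of-signal were both fitted relative to DMSO.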
# [9] = read-out: Interleukin-8 (IL8), CXCL8 (gene 3576); experiment: BSK_3C_IL8: BioMAP Diversity Plus: 3C Assay for Interleukin-8 (IL8) Biomarker Activity (AID 2283020); conditions: primary human endothelial cells (HUVEC); actives raise or lower the signal
# How it was run: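 Primary human umbilical vein endothelial cells were dosed for 24 h. IL-8 was quantified by ELISA and fitted bidirectionally against DMSO. Cytotoxicity was assessed in parallel cultures by SRB staining at 560 nm.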
# [10] = read-out: Monokine induced gamma interferon (MIG), CXCL9 (gene 4283); experiment: BSK_3C_MIG: BioMAP Diversity Plus: 3C Assay for Monokine induced gamma interferon (MIG) Biomarker Activity (AID 2283021); conditions: primary human endothelial cells (HUVEC); actives raise or lower the signal
# How it was run: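 HUVEC primary endothelial cultures dosed with chemical; MIG quantified by ELISA at 24 h. Data fitted bidirectionally against DMSO control, with parallel SRB total-protein staining for cytotoxicity.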
# [11] = BSK_3C_SRB: Viability Assessment in the BioMAP Diversity Plus: 3C Assay (AID 2283023); conditions: primary human endothelial cells (HUVEC);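 also: fitted both ways against DMSO so a hit may be signal rise or drop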
# How it was run: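 Absorbance at 560 nm of sulforhodamine B-stained (0.1%) total protein served as a cytotoxicity readout in human umbilical vein endothelial cells, 24 h after chemical treatment. Signal was fitted bidirectionally relative to DMSO.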
# [12] = read-out: Matrix Metallopeptidase 1 (MMP1), MMP1 (gene 4312); experiment: BSK_BE3C_MMP1: BioMAP Diversity Plus: BE3C Assay for Matrix Metallopeptidase 1 (MMP1) Biomarker Activity (AID 2283024); conditions: primary human bronchial epithelial cells; actives raise or lower the signal
# How it was run: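 Human primary bronchial epithelial cells (BE3C system) dosed for 24 h; MMP-1 quantified by ELISA. Bidirectional fit against DMSO; cytotoxicity tracked in parallel cultures by SRB total-protein staining.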
# [13] = BSK_3C_Vis: BioMAP Diversity Plus: 3C Assay for Morphology Visualization (AID 2283025); conditions: primary human endothelial cells (HUVEC);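 also: light microscopy image of cell morphology used as background control; fitted both ways so gain or loss versus DMSO counts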
# How it was run: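 Human umbilical vein endothelial cell morphology was inspected by light microscopy 24 h after chemical dosing; scored bidirectionally relative to DMSO.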
# [14] = read-out: Pselectin, SELP (gene 6403); experiment: BSK_4H_Pselectin: BioMAP Diversity Plus: 4H Assay for Pselectin Biomarker Activity (AID 2283026); conditions: primary human endothelial cells (HUVEC); actives raise or lower the signal
# How it was run: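 Primary human umbilical vein endothelial cells were treated 24 h, and cell-surface P-selectin was then quantified by ELISA. Bidirectional fit versus DMSO; cytotoxicity checked in parallel cultures by SRB total-protein staining.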
# [15] = BSK_4H_SRB: Viability Assessment in the BioMAP Diversity Plus: 4H Assay (AID 2283027); conditions: primary human endothelial cells (HUVEC);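 also: cells exposed to compound for 24 h before staining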
# How it was run: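 Human umbilical vein endothelial cells, 24 h after chemical dosing; total protein measured by 0.1% sulforhodamine B staining after 10% TCA fixation, read at 560 nm. Bidirectional fitting against DMSO.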
# [16] = BSK_BE3C_SRB: Viability Assessment in the BioMAP Diversity Plus: BE3C Assay (AID 2283028); conditions: primary human bronchial epithelial cells;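 as to AC50: fitted both ways so AC50 may mark signal gain or loss versus DMSO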
# How it was run: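 Cells (human bronchial epithelial, primary) are treated with chemicals, and after 24 h the parallel cultures are fixed in 10% TCA. These are then stained with 0.1% SRB and read at 560 nm. Gain or loss of signal is fitted relative to DMSO.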
# [17] = read-out: Thrombomodulin, THBD (gene 7056); experiment: BSK_3C_Thrombomodulin: BioMAP Diversity Plus: 3C Assay for Thrombomodulin Biomarker Activity (AID 2283029); conditions: primary human endothelial cells (HUVEC); actives raise or lower the signal
# How it was run: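 Human umbilical vein endothelial cells were exposed to chemicals for 24 h; cell-surface thrombomodulin quantified by ELISA, with bidirectional fitting against DMSO baseline.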
# [18] = read-out: Urokinase-type plasminogen activator receptor (uPAR), PLAUR (gene 5329); experiment: BSK_4H_uPAR: BioMAP Diversity Plus: 4H Assay for Urokinase-type plasminogen activator receptor (uPAR) Biomarker Activity (AID 2283030); conditions: primary human endothelial cells (HUVEC); actives raise or lower the signal
# How it was run: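 Cell-surface uPAR ELISA signal, measured 24 h after dosing human umbilical vein endothelial cells, was analyzed with bidirectional fitting relative to DMSO. Parallel SRB staining of total protein tracked overt cytotoxicity.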
# [19] = target: human Vitamin D Receptor (VDR), VDR (gene 7421) (UniProt P11473); experiment: ATG_VDR_TRANS: Attagene TRANS-FACTORIAL HepG2 Assay for human Vitamin D Receptor (VDR) (AID 2283022; active = hit-call score of the fitted dose curve at least 0.9, where 1 is the maximum)
# Sequence of human Vitamin D Receptor (VDR), VDR (gene 7421) (P11473 whole entry, looked up, the tested form may be a part): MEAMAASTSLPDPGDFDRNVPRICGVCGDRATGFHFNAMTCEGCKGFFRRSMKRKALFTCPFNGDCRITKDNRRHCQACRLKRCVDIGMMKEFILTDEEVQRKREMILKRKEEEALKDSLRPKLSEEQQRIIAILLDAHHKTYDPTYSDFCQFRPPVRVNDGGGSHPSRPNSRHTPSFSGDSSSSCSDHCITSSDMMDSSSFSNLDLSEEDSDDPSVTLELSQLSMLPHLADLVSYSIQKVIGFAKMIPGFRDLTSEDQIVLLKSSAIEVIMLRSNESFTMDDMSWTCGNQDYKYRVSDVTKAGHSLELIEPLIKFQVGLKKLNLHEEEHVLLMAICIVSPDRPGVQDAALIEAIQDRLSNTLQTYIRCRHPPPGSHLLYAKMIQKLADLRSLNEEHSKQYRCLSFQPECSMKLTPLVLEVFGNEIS
# How it was run: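 Steps: transfect HepG2 with GAL4-UAS-driven reporter constructs; dose compounds 24 h; isolate RNA, reverse-transcribe, PCR-amplify with 6-FAM-labelled primer extension and HpaI digestion; quantify fragments by capillary electrophoresis relative to DMSO.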
# Sequence of E-selectin (Homo sapiens) (P16581 whole entry, looked up): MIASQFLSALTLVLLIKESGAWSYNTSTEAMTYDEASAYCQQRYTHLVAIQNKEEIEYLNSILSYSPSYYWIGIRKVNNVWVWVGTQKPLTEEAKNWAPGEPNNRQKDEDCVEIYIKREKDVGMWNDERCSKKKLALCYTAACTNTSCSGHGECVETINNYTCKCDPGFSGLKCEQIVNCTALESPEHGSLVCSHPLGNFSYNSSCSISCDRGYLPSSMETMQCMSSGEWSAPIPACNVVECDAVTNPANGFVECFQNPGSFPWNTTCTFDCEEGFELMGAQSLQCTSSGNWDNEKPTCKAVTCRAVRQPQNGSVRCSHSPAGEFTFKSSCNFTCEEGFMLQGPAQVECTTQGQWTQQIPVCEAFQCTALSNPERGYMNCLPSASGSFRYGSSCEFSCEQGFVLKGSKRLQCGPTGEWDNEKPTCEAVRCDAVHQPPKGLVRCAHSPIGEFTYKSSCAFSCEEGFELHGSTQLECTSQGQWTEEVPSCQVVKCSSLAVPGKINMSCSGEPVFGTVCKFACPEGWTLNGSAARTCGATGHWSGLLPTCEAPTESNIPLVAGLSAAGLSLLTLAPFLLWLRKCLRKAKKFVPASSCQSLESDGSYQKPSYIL
compound,measurement,setting,value
COc1ccc(OC)c(N=Nc2c(O)ccc3ccccc23)c1,outcome,[1],inactive
same,outcome,[2],inactive
same,outcome,[3],inactive
same,outcome,[4],inactive
same,outcome,[5],inactive
same,AC50,[6],2.11 µM (active)
same,outcome,[7],inactive
same,AC50,[8],10.9 µM (active)
same,outcome,[9],inactive
same,outcome,[10],inactive
same,outcome,[11],inactive
same,outcome,[12],inactive
same,AC50,[13],13 µM (active)
same,AC50,[14],5.42 µM (active)
same,outcome,[15],inactive
same,AC50,[16],5.55 µM (active)
same,AC50,[17],9.48 µM (active)
same,outcome,[18],inactive
Cc1[nH]c(=O)c(C#N)cc1-c1ccncc1,outcome,[1],inactive
same,outcome,[2],inactive
C=C1C[C@]23C[C@@]1(O)CC[C@H]2[C@@]12C=C[C@H](O)[C@@](C)(C(=O)O1)[C@H]2[C@@H]3C(=O)O,outcome,[1],inactive
same,outcome,[2],inactive
same,outcome,[3],inactive
same,outcome,[4],inactive
same,outcome,[19],inactive
O=C(O)c1cccnc1C(=O)O,outcome,[1],inactive
same,outcome,[2],inactive
C=CC(=C)CCCC(C)(C)OC(C)=O,outcome,[1],inactive
same,outcome,[2],inactive
C=Cc1ccc(C(C)(C)C)cc1,outcome,[1],inactive
same,outcome,[2],inactive
same,outcome,[3],inactive
CCCCCC(C)=O,outcome,[1],inactive
same,outcome,[2],inactive
same,outcome,[3],inactive
CC(=O)CC(=O)Nc1ccc(C)cc1C,outcome,[1],inactive
same,outcome,[2],inactive
CC(C)CCCCCCCCCCCCCCC(=O)O,outcome,[1],inactive
same,outcome,[2],inactive
same,AC50,[3],11.4 µM (active)
same,outcome,[4],inactive
CCO/C=C1\N=C(c2ccccc2)OC1=O,outcome,[1],inactive
same,outcome,[2],inactive
same,outcome,[3],inactive
C=CC(=O)OCCC#N,outcome,[1],inactive
same,outcome,[2],inactive
same,outcome,[3],inactive
same,outcome,[4],inactive
O=CN1CCOCC1,outcome,[1],inactive
same,outcome,[2],inactive
same,outcome,[5],inactive
same,outcome,[6],inactive
same,outcome,[7],inactive
same,outcome,[8],inactive
same,outcome,[9],inactive
same,outcome,[10],inactive
same,outcome,[11],inactive
same,outcome,[12],inactive
same,outcome,[14],inactive
same,outcome,[16],inactive
same,outcome,[17],inactive
same,outcome,[18],inactive
C=CCN(CC=C)CC=C,outcome,[1],inactive
same,outcome,[2],inactive
same,outcome,[19],inactive
O=C1OC2(c3ccccc31)c1ccc(O)c(Br)c1Oc1c2ccc(O)c1Br,outcome,[1],inactive
same,outcome,[2],inactive
same,outcome,[3],inactive
same,AC50,[5],24.7 µM (active)
same,AC50,[6],9.21 µM (active)
same,AC50,[7],25.4 µM (active)
same,AC50,[8],20 µM (active)
same,AC50,[9],24.4 µM (active)
same,outcome,[10],inactive
same,outcome,[19],inactive
same,outcome,[11],inactive
same,outcome,[12],inactive
same,AC50,[13],37.5 µM (active)
same,AC50,[14],20 µM (active)
same,outcome,[16],inactive
same,AC50,[17],20 µM (active)
same,AC50,[18],20 µM (active)
